In the library only some 5.4% were active in any assay of this set; here they are far more common.
ALR H2O2 inh: blocks human ALR sulfhydryl oxidase activity | P55789 | purified ALR, DTT oxidation, H2O2 HRP-luminol luminescence | inhibition, % (no concentration beside the values) | actives 3.8% (n = 290,000) | AID 485317;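 active = mean replicate inhibition above about 79%, with every replicate also reaching it, limit read from the data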
Target sequence (P55789 whole entry, looked up): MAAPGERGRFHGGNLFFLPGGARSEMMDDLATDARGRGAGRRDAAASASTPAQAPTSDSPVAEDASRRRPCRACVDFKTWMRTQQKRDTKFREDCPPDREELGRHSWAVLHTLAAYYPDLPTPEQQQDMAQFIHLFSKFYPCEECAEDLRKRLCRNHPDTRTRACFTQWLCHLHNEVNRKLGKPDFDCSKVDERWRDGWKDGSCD
A3A deaminase: inhibitors of human APOBEC3A DNA deaminase; P31941; recombinant A3A, FAM/TAMRA ssDNA deamination fluorescence; inhibition, % at 20 µM; actives 0.41% (n = 330,000);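 active = at least 40% inhibition at 20 µM here, with at most 30% in a related deaminase screen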;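 note: plate controls were A3A with DMSO for no effect and wells lacking A3A enzyme for full effect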
Target sequence (P31941 whole entry, looked up): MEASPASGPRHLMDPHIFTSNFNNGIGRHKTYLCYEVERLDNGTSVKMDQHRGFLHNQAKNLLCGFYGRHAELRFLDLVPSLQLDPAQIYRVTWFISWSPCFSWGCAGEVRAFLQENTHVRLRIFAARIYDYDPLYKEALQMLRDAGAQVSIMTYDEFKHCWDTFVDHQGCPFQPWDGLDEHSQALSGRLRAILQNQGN
rCAG RNA binder: binds r(CAG) RNA repeats; r(CAG) RNA repeat, TO-PRO-1 dye displacement fluorescence; inhibition, % at 3 µM; actives 1.3% (n = 370,000); AID 651821;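 active = inhibition above the plate cutoff, the mean of all test compounds on that plate plus 3 SD, cut at about 35% in these data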;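 note: 0% = DMSO alone and 100% = 100 µM mitoxantrone as full dye displacement; higher means more dye released from RNA so lower well fluorescence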
aDG glyco act: increases alpha dystroglycan glycosylation; activation, % at 10 µM; actives 0.22% (n = 360,000); Pro5-aDG cells, alpha-DG glycosylation AlphaScreen (IIH6); 0% Pro5, 100% B10-LARGE cell signal;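 active = activation of at least 8% versus controls, or a plate z-score of at least 8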;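 note: Pro5 are CHO cells carrying HIG-tagged alpha-DG that lacks glycosylation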
PHOSPHO1 block: blocks human PHOSPHO1 phosphatase activity. inhibition, % at 13.3 µM. actives 1.1% (n = 290,000). recombinant PHOSPHO1, absorbance phosphatase assay; in the data active = inhibition above about 60%
APOBEC3G inh: APOBEC3G (human) deaminase inhibition. Q9HC16. recombinant A3G, ssDNA deamination FAM/TAMRA fluorescence. inhibition, % at 20 µM. actives 0.28% (n = 330,000). AID 493012;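 active = inhibition of at least 40% at 20 µM, with no more than 30% in the related APOBEC3A deaminase screen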;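 note: plate controls were DMSO wells with A3G for no effect and wells lacking A3G enzyme for full effect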
* hit, by the source's call; . = no result shown.

SMILES | ALR H2O2 inh | A3A deaminase | rCAG RNA binder | aDG glyco act | PHOSPHO1 block | APOBEC3G inh
O=C(c1cc(-c2ccccc2)on1)N1CCC(Oc2cccnc2)CC1 | . | . | -3 | . | . | .
NC(=O)COC(=O)c1ccc2c(c1)S(=O)(=O)c1ccccc1C2=O | -8 | 1 | -1 | 0 | 20 | -7
N#C/C(=C(/O)CN1CCCCC1)c1nc(-c2ccc(Cl)cc2)cs1 | 4 | -3 | 6 | 0 | 28 | -6
COC(=O)C1=C(C)N(Cc2ccc(C(F)(F)F)cc2)C(=NCc2ccc3c(c2)OCO3)NC1c1cccc(Cl)c1 (configuration not stated) | . | . | 6 | . | . | .
Oc1ccc(N2Cc3ccccc3C2)cc1 | 84* | -2 | . | 0 | 11 | 9
COc1ccc(/C=C2\Oc3cc(OCC(=O)N4CCC(C(=O)O)CC4)ccc3C2=O)c(OC)c1OC | 91* | -2 | 22 | 0 | 8 | -7
CC(=O)Nc1cccc(NC(=O)CSc2nnnn2Cc2ccccc2)c1 | 99* | -1 | 0 | 0 | -5 | 0
CCCCNC(=S)NNC(=O)c1ccoc1C | . | 0 | -1 | 0 | 46 | -3
Cn1c(=O)c2c(nc(CN3CCN(c4ccccc4)CC3)n2Cc2c(F)cccc2Cl)n(C)c1=O | 97* | 2 | 9 | 0 | 9 | -8
O=C(NNc1nc2c(F)cccc2s1)c1ccccc1 | 3 | -4 | 2 | 0 | 27 | -8
CCCCn1nnnc1SCC(=O)c1cc(Cl)ccc1OC | 32 | -1 | 1 | 0 | 9 | -2
COc1ccc(N2CCN(C(CNC(=O)CC(C)(C)C)c3ccc4c(c3)OCO4)CC2)cc1 (configuration not stated) | 82* | -4 | -9 | 1 | -6 | -3
Cc1cccc(-n2nnnc2SCc2csc(-c3ccccc3)n2)c1 | 44 | -2 | 1 | 0 | 4 | -3
COc1cccc2sc(Nc3nnc(-c4cccs4)o3)nc12 | 33 | 1 | 31 | 0 | 18 | -1
CCN(CC)c1ccc(CNc2nc3ccccc3n2CCN2CCCCC2)cc1 | 99* | -2 | -3 | 0 | 18 | -7
Cc1ccc2nc(Cl)cc(=O)n2c1 | . | . | 0 | 0 | . | .
Cc1nnc(SCC(=O)Nc2ccc(N3CCOCC3)cc2)o1 | . | 24 | 2 | 0 | 63* | 2
Cc1noc(C)c1NC(=O)N(C)C[C@@H]1OCc2cnnn2CCCC(=O)N([C@H](C)CO)C[C@@H]1C | . | . | -1 | 0 | . | .
CC(C)c1ccc(NC(=O)CSc2nnc(CN3CCOCC3)n2C)cc1 | 98* | -4 | -2 | 0 | 32 | -11
Nc1ccc2oc3ccc(N)cc3c(=O)c2c1 | 99* | 6 | 4 | 0 | 19 | 16
COc1ccc(C(=O)N/N=C/c2sc(N3CCOCC3)nc2-c2ccccc2)cc1OC | 8 | -3 | 0 | 0 | 36 | -5
COc1ccccc1-n1c(CNC(=O)c2ccc(S(=O)(=O)N3CCOCC3)cc2)n[nH]c1=S | 10 | -5 | 1 | 0 | 51 | 42*
CC1C/C(=C/c2ccco2)C(=O)/C(=C/c2ccco2)C1 (configuration not stated) | 54 | 91 | . | . | 0 | 83
COc1cc(Cn2cnnn2)ccc1O | 81* | -2 | 1 | 0 | 34 | -4
O=C(N[C@H](C(=O)N1CCC[C@H]1C(=O)NCc1ccccc1)C1CCCCC1)c1ccc(Cl)cc1Cl | . | . | 0 | . | . | .
SMILES | ALR H2O2 inh | A3A deaminase | rCAG RNA binder | aDG glyco act | PHOSPHO1 block | APOBEC3G inh
CCN(CCNC(=O)C1CCN(Cc2nc(-c3ccc(Cl)cc3)oc2C)CC1)c1ccccc1 | 98* | -5 | 3 | 2 | 14 | -11
CC1CN(S(=O)(=O)c2ccc(C(=O)Nc3nccs3)cc2)CC(C)O1 (configuration not stated) | 1 | 2 | -1 | 0 | 15 | -1
CC(=O)C(Sc1ccc2nnc(-c3ccc(F)cc3)n2n1)C(C)=O | 4 | -8 | 2 | 1 | 89* | -13
Cc1ccc(C(=O)NC(=S)NNC(=O)CCN2CCOCC2)cc1 | 98* | -4 | 0 | 0 | 32 | 3
CCCCNC(=O)N1CCCC1C(=O)Nc1cccc(OC)c1 (configuration not stated) | . | . | 5 | . | . | .
COc1ccc(N2CCN(C(=O)CSc3ccc(C)cc3)CC2)cc1 | 0 | -5 | -5 | 1 | 15 | -6
Cc1n[nH]c(=O)nc1Nc1ccc(O)cc1 | 89* | 7 | 0 | 0 | 5 | 3
CC(=O)Nc1ccc(NC(=O)CSC2=NCCS2)cc1 | . | . | 10 | 1 | 27 | .
Cc1cc(=O)oc2cc(OCCSCCN3CCCC3)ccc12 | 98* | -3 | -1 | 0 | 51 | -12
O=C(Nc1ccccc1)Nc1ncc([N+](=O)[O-])s1 | . | 0 | 11 | -1 | 48 | -5
N#C/C(=C\c1c[nH]c2ccccc12)C(=O)NC1CCCC1 | 96* | -6 | 5 | 0 | 34 | -5
CCOc1ccc(NCc2cccn2-c2nnc(N3CCC(C(=O)NCCCN4CCCCC4C)CC3)s2)cc1 (configuration not stated) | 99* | -10 | -3 | 1 | 32 | -7
CCOC(=O)c1nnn2c1nc(SCC(C)=O)c1ccccc12 | 88* | -4 | -2 | 0 | 30 | -13
CC1CCN(C(=O)c2[nH]cnc2C(=O)NCc2ccccc2)CC1 | 5 | 1 | -4 | 0 | . | -6
CCc1nnc(NC(=O)CCC(=O)N2CCN(Cc3ccc(C)cc3C)CC2)s1 | 0 | -1 | -5 | 0 | 70* | -1
CCN(CC)S(=O)(=O)c1ccc(NC(=O)c2c(-c3ccccc3)noc2C)cc1 | 93* | 4 | 1 | 0 | -34 | 3

Source: PubChem
